Screens from PubChem.
This is a sample that favours compounds with a hit; in the whole collection about 21% have one here.
CHX counter: Cycloheximide Counterscreen for Small Molecule Inhibitors of Shiga Toxin. actives 12% (n = 300,000). cell reporter, cycloheximide protein synthesis inhibition counterscreen. max response, %; in the data active = max response mostly above about 13%, no sharp cut-off; inactive = mostly below about 14%; note: read at 38.3 µM for the half of the compounds with a filed dose; 0% is about no effect
Pf growth 96h: Primary qHTS for delayed death inhibitors of the malarial parasite plastid, 96 hour incubation; P. falciparum luciferase reporter growth, 96 h; actives 6.9% (n = 320,000); Potency, µM (top dose mostly 28.7 µM), for the others: top-dose activity change, negative = inhibition, hits mostly inhibitors; note: potency is the fitted concentration of half-maximal effect; % is set by controls: 0 for no effect and ±100 for the full control effect
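Two parasite generations (96 h, 37 C, 5% CO2) of compound exposure in infected erythrocytes (0.05% parasitemia, 2% hematocrit). Luciferase-reporter P. falciparum; decreased luminescence indicates inhibited growth, aimed at apicoplast-acting delayed death.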
Pf growth 48h: Primary qHTS for delayed death inhibitors of the malarial parasite plastid, 48 hour incubation; P. falciparum luciferase growth in erythrocytes, 48 h; Potency, µM (titrated, usually from 28.7 µM), without a hit: top-dose activity change, negative = inhibition, actives largely listed as inhibitors; actives 5.9% (n = 310,000); note: potency is the fitted concentration of half-maximal effect; % is set by controls: 0 for no effect and ±100 for the full control effect
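Cell-based growth assay: transgenic P. falciparum expressing firefly luciferase, cultured in red cells within RPMI 1640 containing 0.5% w/v Albumax, 24 mM bicarbonate and gentamycin. A drop in luciferase activity indicates inhibition.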
HCMV antiviral: qHTS Assay for inhibitors of the human cytomegalovirus (HCMV); HFF cells, HCMV-luciferase reporter, 72 h; active compounds read low; activity change, negative = inhibition, % at 57.5 µM; actives 4.5% (n = 410,000); in the data active = activity change below about -60%; inconclusive = no clear call, values can overlap the other calls; inactive = above about -39%; note: % is set by controls: 0 for no effect and ±100 for the full control effect
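HFF cells seeded 16 h at 37C, treated with compounds, infected with luciferase-reporter HCMV at MOI 1 PFU/cell; luciferase read at 72 h post infection, normalized to buffer-only and Salinomycin controls.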
HCV inh: qHTS Assay for Inhibitors of Hepatitis C Virus (HCV). actives 3.4% (n = 340,000). Huh7.5.1 HCVcc-Cre infection, luciferase reporter, 44 h. Potency, µM (doses to about 41.8 µM), for inactives: at the highest dose activity change, negative = inhibition, most hits filed as inhibitors; note: potency is the fitted concentration of half-maximal effect; % is set by controls: 0 for no effect and ±100 for the full control effect
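After 44 h co-culture of compound, cells and HCVcc-Cre (~0.5 moi), substrate is added for 15 min at room temperature and luciferase measured over 15 sec. Cells were seeded at 1,000/well and pre-cultured 4 h.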
Shiga toxin inh: A qHTS for Small Molecule Inhibitors of Shiga Toxin | Vero cells, Shiga toxin protein synthesis inhibition reporter | inhibition, % at 38.7 µM | actives 9.2% (n = 290,000) | AID 2315, 2010; in the data active = inhibition mostly above about 28%, no sharp cut-off; inactive = mostly below about 43%; note: 0% is about no effect
Starred values were filed as active, the others as inactive; ? = inconclusive; nt = no result shown; [ ] = remark or other dose. Unless noted, calls come from the whole dose curve; as a rule, active = well fitted inhibition curve with a large enough effect; inconclusive = small, poorly fitted or top-dose-only effect, or another doubt; inactive = no such curve, though single readings can be large or run the other way.

SMILES	CHX counter	Pf growth 96h	Pf growth 48h	HCMV antiviral	HCV inh	Shiga toxin inh
COc1cc2c(cc1OC)C(COc1cccc(C(F)(F)F)c1)NCC2 (centres undefined)	15.7	-19.1%	?	-71.4*	?	-7.1
CCCCC(O)(c1ccc(F)cc1)C(CN1CCOCC1)c1ccc(Cl)cc1 (centres undefined)	1.2	43.4%	1.85µM*	-31.7	?	-6.2
Cc1cc(C)n(CC(O)COc2ccccc2[N+](=O)[O-])n1 (centres undefined)	28.0*	?	3.0%	38.0	0.8%	29.0
CN1CCN(c2nc(-c3ccccc3)cc(C(F)(F)F)n2)CC1	1.3	?	11.2%	-3.0	?	-19.1
CCn1c(SCC(=O)NCc2ccccc2)nc2ccccc2c1=O	-0.9	16.4%	-1.5%	-6.1	-19.4%	-4.3
CCOC(=O)c1ccc(COc2ccc(C(C)C)cc2)o1	73.2*	5.4%	214.7%	25.4	4.0%	101.8*
COc1ccc(/C=C(\C#N)c2nc3ccc(C)cc3[nH]2)cc1Oc1ccc(C(F)(F)F)cc1[N+](=O)[O-]	11.9	?	?	-67.9*	?	-12.5
CC(=O)N(C)C1=C(N2CCOCC2)C(=O)c2ccccc2C1=O	-0.9	0.294µM*	2.08µM*	nt	0.562µM*	-4.8
COc1ccc2cc1Oc1ccc(cc1)CC1c3cc(c(OC)cc3CCN1C)Oc1c(OC)c(OC)c(OC)c3c1C(C2)N(C)CC3 (centres undefined)	-2.7	nt	nt	nt	nt	-11.0
Oc1ccc(N=Nc2ccc3c(c2)OCCO3)c(O)c1	22.3*	152.0%	129.9%	-13.3	8.4%	25.4
CCN(C(=O)CSc1ncc(S(=O)(=O)c2ccc(C)c(Cl)c2)c(=O)[nH]1)c1cccc(C)c1	nt	nt	nt	6.9	nt	nt
Cc1onc(-c2ccccc2)c1C(=O)OCC(=O)N(C)c1c(N)n(Cc2ccccc2)c(=O)[nH]c1=O	nt	11.7µM*	?	5.5	-7.7%	nt
Cn1cc(CN2CCC(Oc3ccc(C(=O)N4CCCC4)cc3)CC2)cn1	-2.6	-23.8%	4.4%	46.2	4.8%	-4.7
CC(C)NC(=O)c1ccc(COc2cc(Cl)ccc2Cl)o1	9.3	14.6%	?	8.6	11.2µM*	14.2
COc1ccc(-c2nc(CN3CCN(c4ccccc4OC)CC3)c(C)o2)cc1	-2.0	?	?	?	?	11.0
O=C(NCCCN1CCOCC1)c1ccc(NS(=O)(=O)c2cccc([N+](=O)[O-])c2)cc1	1.7	1.2%	2.1%	1.2	nt	-10.8
Cc1ccc(NC2CCCN(C(=O)c3ccc(F)cc3)C2)cc1C (centres undefined)	-1.2	-24.2%	9.6%	1.5	-4.3%	-3.4
N#C/C(=C\c1c(F)cccc1Cl)c1nn(-c2ccccc2)c(-n2cccc2)c1C#N	-2.2	?	11.7µM*	?	-25.2%	10.0
C1CN(c2nc3nonc3n3nnnc23)CCO1	-1.2	18.5%[5.75 µM]	17.7%	?	17.9%	-1.9
Cc1cc(C(=O)N/N=C2\CC(=O)c3ccccc32)c(C)n1-c1ccc(F)cc1	22.5*	2.33µM*	4.65µM*	-5.0	-28.8%	41.1*
COc1ccc(NC(=O)NCc2ccco2)cc1OC	-2.3	-2.1%	-10.5%	-23.8	14.3%	19.7
OCCN1CCN(CC(O)COCC2COc3ccccc3O2)CC1 (centres undefined)	1.4	3.7%	11.2%	36.4	0.0%	3.8
Cc1csc(NC(=S)NC(=O)c2ccccc2)n1	22.3*	75.5%	17.2%	51.6	?	61.3*
Cn1c(N)c(C(=O)CSc2nnc(-c3ccccc3F)n2N)c(=O)n(C)c1=O	0.2	10.4µM*	?	-10.4	18.8%	-8.2
O=[N+]([O-])c1ccc2c(c1)nc1n2CCN(CC2CCCO2)C1 (centres undefined)	28.2*	23.2%	40.8%	98.9	1.2%	24.3
SMILES	CHX counter	Pf growth 96h	Pf growth 48h	HCMV antiviral	HCV inh	Shiga toxin inh
Cc1ccc(S(=O)(=O)N2CCc3cc(C(=O)Nc4c(C)cccc4C(C)C)ccc32)cc1	nt	nt	nt	-1.2	nt	nt
OC(c1ccccc1)(c1ccc(F)cc1)C(c1ccccc1)N1CCOCC1 (centres undefined)	7.5	6.57µM*	37.8%	nt	?	-8.3
Cc1cccc(N=Nc2c(C)[nH]n(C(N)=S)c2=O)c1C	18.7	21.5%	5.8%	53.2	nt	13.2
N#C/C(=N\Nc1cccc2ccccc12)c1nnc2n1CCCCC2	13.8*	28.8%	34.1%	65.9	?	3.1
CCOc1ccc(CCNC(=O)COC(=O)/C=C/c2ccc(C)o2)cc1OCC	10.8	5.22µM*	13.1µM*	3.8	-26.2%	-1.4
CC1=C(CC[C@@H](C)CO)OC2CC3C4CCC5CC(O)CCC5(C)C4CC(=O)C3(C)C12 (some centres undefined)	nt	nt	nt	-37.0	?	nt
COc1ccc(CCNC(=O)CSc2nc(C)nc3sccc23)cc1OC	-1.2	-5.9%	-6.2%	-34.8	-19.5%	-2.6
CC(C(=O)N1CCCC1)N1CCN(S(=O)(=O)c2ccccc2)CC1 (centres undefined)	nt	nt	nt	0.0	7.9%	nt
CN1CCN(S(=O)(=O)c2ccc3c(c2)NC(=O)CS3)CC1	-4.8	?	45.1%	-26.1	14.2%	-3.1
O=C(N/C(=C\c1ccccc1)C(=O)N1CCCCC1)c1ccc(Br)o1	-4.4	-17.1%	54.5%	-19.6	-14.0%	-8.2
CC(=O)c1ccc(OCC(O)Cn2nnc3ccccc32)cc1 (centres undefined)	38.7*	32.0%	7.38µM*	27.0	-7.5%	68.9
COc1cc(C(=O)Nc2ccc3nc4n(c(=O)c3c2)CCCC4)ccc1Br	17.8	-3.4%	8.28µM*	-20.6	-18.8%	-3.7
Cc1cc(NC(=O)CSc2nc3ccccc3c(=O)n2C2CCCC2)no1	-4.2	nt	nt	-62.2*	-5.3%	-14.0
CCOC(=O)c1sc2ccc(S(=O)(=O)N3CCOCC3)cc2c1N	-1.9	-23.9%	0.4%	-61.6*	-10.0%	-20.9
Nc1nonc1-n1nnc(C(=O)N/N=C/c2ccc(OCc3ccc(F)cc3)cc2)c1COc1ccccc1	1.7	-11.1%	-7.7%	-73.1*	?	-6.3
CC(C)N(Cc1ccccc1)C(=O)Cn1ncc2c([nH]c3ccccc32)c1=O	nt	nt	nt	-11.0	nt	nt
CCOC(=O)N1CCN(C(=O)c2cn(CC)c3ccc(S(=O)(=O)N4CCOCC4)cc3c2=O)CC1	-2.9	4.65µM*	13.4%	-2.1	21.9%	-9.9
CCOC(=O)[C@@H]1[C@H]2COc3ccc(Br)cc3[C@@H]2N2C(=O)N(c3cccc(Cl)c3)C(=O)[C@@]12C	nt	nt	nt	-5.9	5.2%	nt
CC(C)(C)SCCNC(=O)c1ccc(NS(C)(=O)=O)cc1	16.4*	3.9%	48.3%	51.2	17.2%	36.1*
COc1ccccc1N(CC(=O)N1CCC(C(N)=O)CC1)S(=O)(=O)c1ccccc1	-6.1	6.1%	13.1%	?	12.1%	-2.4
CCOc1nc2c(c(=O)n(C)c(=O)n2C)n1Cc1ccccc1Cl	-3.8	-29.1%	?	-92.5*	?	-7.9
